Test results from PubChem BioAssay (Tox21).
Records with an inconclusive call do not appear. Calls of active or inactive are those of the source. Unless noted, calls follow the shape of the dose curve; as a rule, active = well fitted curve in the direction sought with a large enough effect in the repeat runs; inconclusive = weak or mixed curves; inactive = no such curve, though single readings can be large; an effect the other way counts as inactive or inconclusive.

Columns and labels:
[1] = qHTS assay to identify small molecule antagonists of the thyroid receptor (TR) signaling pathway - cell viability counter screen (AID 743064); also: nearly all actives have a fitted effect of over 50% in size
Summary of the method: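 GH3.TRE-Luc rat pituitary cells carrying a TRE-luciferase reporter were treated with compound plus 1 nM T3 (final) for 23.5 h at 37 °C. Viability was then read in the same wells by CellTiter-Fluor fluorescence after a further 30 min.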

[2] = test system: thyroid hormone receptor (rat, GH3 cells); assay: qHTS assay to identify small molecule agonists of the thyroid receptor (TR) signaling pathway (AID 743066; calls by dose curve)
[3] = target: Estrogen receptor (Homo sapiens) (UniProt P03372); assay: qHTS assay to identify small molecule antagonists of the estrogen receptor alpha (ER-alpha) signaling pathway (AID 743069; active = well fitted curve in the direction sought with a large enough effect in the signal ratio in the repeat runs, not every such curve was filed as active; the % refers to the signal ratio)
Summary of the method: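 Antagonist mode: compounds in DMSO were co-added with 17beta-estradiol to ER-alpha-bla HEK293 cells (2% charcoal-stripped serum) and left 18 h at 37C. Reporter inhibition was measured as FRET fluorescence after 2 h LiveBLAzer substrate at room temperature.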

[4] = qHTS assay to identify small molecule antagonists of the estrogen receptor alpha (ER-alpha) signaling pathway - cell viability counter screen (AID 743074; calls by dose curve;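 also: HEK293 cells carrying ER-alpha-UAS-bla reporter stimulated with 17beta-estradiol; nearly all actives have a fitted effect of over 45% in size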)
[5] = target: Estrogen receptor (Homo sapiens) (UniProt P03372); assay: qHTS assay to identify small molecule agonists of the estrogen receptor alpha (ER-alpha) signaling pathway (AID 743075; calls by dose curve;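 also: HEK293 GripTite cells with ER-alpha and UAS-driven beta-lactamase reporter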)
[6] = target: Estrogen receptor (Homo sapiens) (UniProt P03372); assay: qHTS assay to identify small molecule agonists of the estrogen receptor alpha (ER-alpha) signaling pathway using the BG1 cell line (AID 743079); also: nearly all actives have a fitted effect of over 20% in size
[7] = qHTS assay to identify small molecule antagonists of the estrogen receptor alpha (ER-alpha) signaling pathway using the BG1 cell line (AID 743080; calls by dose curve;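 also: BG1 cells stimulated with 17beta-estradiol alongside compound; series mostly up to about 70 µM; nearly all actives have a fitted effect of over 25% in size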)
Summary of the method: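 Seeding, 24 h rest, compound transfer from DMSO, 17beta-estradiol addition, 21.5 h incubation, CellTiter-Fluor (30 min, 37 C), then ONE-Glo (30 min, room temperature): this sequence was run on BG1-Luc-4E2 reporter cells.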

[8] = qHTS assay to identify small molecule antagonists of the estrogen receptor alpha (ER-alpha) signaling pathway using the BG1 cell line - cell viability counter screen (AID 743081);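 also: compound given together with 17beta-estradiol as the ER stimulus; series mostly up to about 70 µM; nearly all actives have a fitted effect of over 45% in size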
[9] = target: Aromatase (Homo sapiens) (UniProt P11511); assay: qHTS assay to identify aromatase inhibitors (AID 743083); also: series mostly up to about 70 µM; nearly all actives have a fitted effect of over 55% in size
[10] = qHTS assay to identify aromatase inhibitors - cell viability counter screen (AID 743084);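 also: cells stimulated with testosterone during compound exposure; nearly all actives have a fitted effect of over 55% in size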
[11] = target: Aryl hydrocarbon receptor (Homo sapiens) (UniProt P35869); assay: qHTS assay to identify small molecule that activate the aryl hydrocarbon receptor (AhR) signaling pathway (AID 743085);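 also: HG2L7.5c1 human HepG2 liver cells with stably integrated DRE-driven firefly reporter; series mostly up to about 70 µM; nearly all actives have a fitted effect of over 15% in size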
Summary of the method: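 HepG2 cells (HG2L7.5c1) stably carrying a firefly luciferase reporter driven by 20 dioxin responsive elements were exposed to compound for 24 h at 37C after a 5 h settling period; luminescence rise (ONE-Glo) indicated activation.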

[12] = qHTS assay to identify small molecule that activate the aryl hydrocarbon receptor (AhR) signaling pathway - cell viability counter screen (AID 743086);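 also: HepG2 liver cells carrying the AhR DRE luciferase reporter; series mostly up to about 70 µM; nearly all actives have a fitted effect of over 45% in size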
Summary of the method: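 Cytotoxicity counter screen: CellTiter-Fluor signal (30 min, 37 C) in 4000 HepG2 cells/well carrying the DRE-luciferase reporter, following 24 h compound exposure at 37 C.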

[13] = target: Peroxisome proliferator-activated receptor gamma (Homo sapiens) (UniProt P37231); assay: qHTS assay to identify small molecule agonists of the peroxisome proliferator-activated receptor gamma (PPARg) signaling pathway (AID 743094; active = well fitted activation curve with a large enough effect in the signal ratio in the repeat runs, not every such curve was filed as active; the % refers to the signal ratio)
Summary of the method: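 HEK293H PPARg-bla cells, 5 h settle at 37C/5% CO2; compound (DMSO) 17 h, 37C; B/G FRET substrate 1 h RT; fluorescence intensity read-out. qHTS format.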

[14] = qHTS assay to identify small molecule antagonists of the peroxisome proliferator-activated receptor gamma (PPARg) signaling pathway - cell viability counter screen (AID 743194); also: nearly all actives have a fitted effect of over 55% in size
Summary of the method: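 Viability was measured as CellTiter-Glo luminescence in GeneBLAzer PPARg UAS-bla HEK293H cells. These cells had been exposed 17 h at 37 C to compounds together with rosiglitazone at 50 nM final, with the beta-lactamase readout taken in the same wells.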

[15] = qHTS assay for small molecule agonists of the antioxidant response element (ARE) signaling pathway (AID 743202; active = well fitted activation curve with a large enough effect in the signal ratio in the repeat runs, not every such curve was filed as active; the % refers to the signal ratio)
Summary of the method: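 After 16 hours of compound treatment at 37 C, HepG2 cells with a stably integrated ARE-driven beta-lactamase reporter were loaded 2 hours at room temperature with LiveBLAzer B/G FRET substrate and fluorescence intensity measured.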

[16] = qHTS assay for small molecule agonists of the antioxidant response element (ARE) signaling pathway - cell viability counter screen (AID 743203; calls by dose curve; also: nearly all actives have a fitted effect of over 55% in size)
Summary of the method: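 Luminescence read-out (CellTiter-Glo, 30 min at room temperature) measured cell viability in the same wells as the ARE beta-lactamase reporter. HepG2 ARE-bla cells were treated with compounds for 16 hrs at 37C/5% CO2.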

[17] = qHTS assay for small molecule activators of the heat shock response signaling pathway - cell viability counter screen (AID 743209); also: nearly all actives have a fitted effect of over 50% in size
Summary of the method: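 HSE-bla HeLa; 1500 cells/well; overnight 37 C, 5% CO2; compound 5 h 37 C; LiveBLAzer B/G substrate 2.5 h RT; CellTiter-Glo 30 min RT; luminescence.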

[18] = qHTS assay for small molecule activators of the heat shock response signaling pathway (AID 743210; active = well fitted activation curve with a large enough effect in the signal ratio in the repeat runs, with a control signal flat, not every such curve was filed as active; the % refers to the signal ratio; also: series mostly up to about 63 µM)
Summary of the method: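 Compound exposure lasted 5 h at 37 C in HeLa cells carrying a heat-shock-element-driven beta-lactamase reporter. Read-out: fluorescence intensity after 2.5 h room-temperature loading with LiveBLAzer B/G FRET substrate.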

[19] = qHTS assay to identify small molecule antagonists of the thyroid receptor (TR) signaling pathway (AID 743065)
Summary of the method: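 Antagonism measured as loss of luciferase signal in GH3 cells stably carrying a TRE-luciferase reporter, co-treated with compound and T3 (1 nM final) for 23.5 h at 37 C. Viability was read in the same well by CellTiter-Fluor.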

[20] = target: Peroxisome proliferator-activated receptor gamma (Homo sapiens) (UniProt P37231); assay: qHTS assay to identify small molecule antagonists of the peroxisome proliferator-activated receptor gamma (PPARg) signaling pathway (AID 743191; calls by dose curve; also: series mostly up to about 63 µM; nearly all actives have a fitted effect of over 30% in size)
Summary of the method: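 Beta-lactamase reporter under UAS control in HEK293H PPARg-bla cells; compound treatment 17 h at 37C. Read-out: fluorescence intensity after 1 h room-temperature incubation with LiveBLAzer B/G FRET substrate.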

Measured: Potency

Aryl hydrocarbon receptor (Homo sapiens), sequence (P35869 whole entry, looked up): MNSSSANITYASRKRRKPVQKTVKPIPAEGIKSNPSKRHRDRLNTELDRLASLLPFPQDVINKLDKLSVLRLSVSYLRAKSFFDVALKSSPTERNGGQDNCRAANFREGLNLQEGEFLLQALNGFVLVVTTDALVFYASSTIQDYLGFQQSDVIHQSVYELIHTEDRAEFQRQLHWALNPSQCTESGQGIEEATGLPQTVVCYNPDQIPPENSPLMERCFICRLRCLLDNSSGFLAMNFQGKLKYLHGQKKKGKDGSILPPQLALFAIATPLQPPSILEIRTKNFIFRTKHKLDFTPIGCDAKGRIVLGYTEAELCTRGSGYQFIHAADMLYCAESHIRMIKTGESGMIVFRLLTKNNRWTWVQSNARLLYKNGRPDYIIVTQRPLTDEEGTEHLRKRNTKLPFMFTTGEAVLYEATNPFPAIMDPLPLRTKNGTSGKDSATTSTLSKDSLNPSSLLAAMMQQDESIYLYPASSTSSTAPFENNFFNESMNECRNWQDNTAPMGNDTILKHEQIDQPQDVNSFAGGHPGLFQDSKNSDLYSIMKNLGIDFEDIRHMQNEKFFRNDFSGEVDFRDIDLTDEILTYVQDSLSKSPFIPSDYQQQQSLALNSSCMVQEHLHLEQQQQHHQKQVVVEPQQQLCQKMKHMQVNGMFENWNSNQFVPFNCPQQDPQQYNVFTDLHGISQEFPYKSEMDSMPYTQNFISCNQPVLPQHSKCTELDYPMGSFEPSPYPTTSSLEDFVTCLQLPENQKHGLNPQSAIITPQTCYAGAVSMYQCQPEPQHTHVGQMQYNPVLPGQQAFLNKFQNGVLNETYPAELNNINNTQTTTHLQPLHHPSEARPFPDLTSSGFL
Peroxisome proliferator-activated receptor gamma (Homo sapiens), sequence (P37231 whole entry, looked up): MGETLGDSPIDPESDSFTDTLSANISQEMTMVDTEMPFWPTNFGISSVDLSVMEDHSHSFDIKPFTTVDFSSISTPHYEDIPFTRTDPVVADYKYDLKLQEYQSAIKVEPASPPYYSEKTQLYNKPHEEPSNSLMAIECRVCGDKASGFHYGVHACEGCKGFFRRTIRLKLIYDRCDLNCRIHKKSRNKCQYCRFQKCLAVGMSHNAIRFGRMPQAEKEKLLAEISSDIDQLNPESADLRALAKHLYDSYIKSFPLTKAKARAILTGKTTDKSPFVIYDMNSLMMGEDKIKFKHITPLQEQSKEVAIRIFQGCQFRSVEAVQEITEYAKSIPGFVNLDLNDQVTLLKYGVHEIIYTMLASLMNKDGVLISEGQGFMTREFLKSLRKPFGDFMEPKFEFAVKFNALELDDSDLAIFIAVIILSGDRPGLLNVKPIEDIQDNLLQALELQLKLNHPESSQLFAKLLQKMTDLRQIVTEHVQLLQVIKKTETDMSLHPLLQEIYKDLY
Aromatase (Homo sapiens), sequence (P11511 whole entry, looked up): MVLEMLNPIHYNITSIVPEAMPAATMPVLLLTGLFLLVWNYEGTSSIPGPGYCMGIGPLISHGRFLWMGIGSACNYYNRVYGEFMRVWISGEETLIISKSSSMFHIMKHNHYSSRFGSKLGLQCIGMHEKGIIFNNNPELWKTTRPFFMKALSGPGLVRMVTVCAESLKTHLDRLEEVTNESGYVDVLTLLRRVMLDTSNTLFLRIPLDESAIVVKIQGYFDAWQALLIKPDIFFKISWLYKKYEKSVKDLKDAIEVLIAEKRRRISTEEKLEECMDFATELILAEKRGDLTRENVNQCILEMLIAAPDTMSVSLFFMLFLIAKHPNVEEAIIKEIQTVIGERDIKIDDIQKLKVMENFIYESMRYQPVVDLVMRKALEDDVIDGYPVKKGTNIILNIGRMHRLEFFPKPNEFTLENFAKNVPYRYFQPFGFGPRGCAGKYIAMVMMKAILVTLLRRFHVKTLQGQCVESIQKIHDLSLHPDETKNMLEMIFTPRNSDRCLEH
Estrogen receptor (Homo sapiens), sequence (P03372 whole entry, looked up): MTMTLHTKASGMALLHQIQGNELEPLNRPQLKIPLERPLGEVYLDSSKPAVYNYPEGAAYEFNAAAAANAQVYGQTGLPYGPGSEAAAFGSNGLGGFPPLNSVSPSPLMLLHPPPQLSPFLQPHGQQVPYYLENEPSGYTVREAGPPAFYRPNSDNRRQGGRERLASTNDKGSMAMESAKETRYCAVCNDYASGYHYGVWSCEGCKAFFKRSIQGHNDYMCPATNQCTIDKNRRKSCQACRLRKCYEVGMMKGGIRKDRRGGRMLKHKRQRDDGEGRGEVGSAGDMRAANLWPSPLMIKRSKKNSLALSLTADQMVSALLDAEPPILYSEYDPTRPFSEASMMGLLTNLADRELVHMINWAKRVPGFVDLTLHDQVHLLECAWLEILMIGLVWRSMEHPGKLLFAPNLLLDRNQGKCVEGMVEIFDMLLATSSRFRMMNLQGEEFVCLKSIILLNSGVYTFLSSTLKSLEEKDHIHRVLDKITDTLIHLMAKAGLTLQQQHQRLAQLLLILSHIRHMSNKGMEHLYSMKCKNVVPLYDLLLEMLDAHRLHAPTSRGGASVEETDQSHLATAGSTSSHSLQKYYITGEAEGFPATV

CCc1ccccc1CC
not listed: [19] | [20]
inactive: all other assays above

C[C@]12CC[C@@H]3c4ccc(O)cc4CC[C@H]3[C@@H]1C[C@@H](O)[C@@H]2O
not listed: [3] | [5] | [6] | [7] | [16]
inactive: all other assays above

CC1(C)OC[C@@H]2O[C@@]3(C(=O)O)OC(C)(C)O[C@H]3[C@@H]2O1
not listed: [3] | [5] | [6] | [7] | [18]
inactive: all other assays above

CCCCCCCCCCCCCCCC(=O)OC(C)C
inactive: [1] | [19] | [2] | [4] | [8] | [12] | [14] | [15] | [16] | [17]

CCNc1ccccc1
not listed: [3] | [5] | [6] | [7]
inactive: all other assays above

CCOCCOCCOCCO
not listed: [3] | [5] | [6] | [7]
inactive: all other assays above

CCCCCCCCCCO
not listed: [19] | [20]
inactive: all other assays above

NCCNCCN
not listed: [3] | [5] | [6] | [7]
inactive: all other assays above

CCO[Si](CCCN)(OCC)OCC
not listed: [2] | [11] | [19]
inactive: all other assays above

COC(=O)CCCC(=O)OC
inactive: [1] | [2] | [4] | [8] | [12] | [14] | [15] | [16] | [17] | [18]

CC(C)(C#N)c1cc(Cn2cncn2)cc(C(C)(C)C#N)c1
inactive: [4] | [8] | [10] | [11] | [12] | [13] | [20] | [14] | [15] | [17] | [18]
